Assay outcomes: PubChem BioAssay, National Center for Advancing Translational Sciences (NCATS)
Most compounds without a hit are left out; they make up all but 5.7% or so of the library.
HEK293 tox – cytotoxicity in counter-screen for GLP-1R inverse agonists; Potency, µM (series often up to 38.3 µM), for the others: top-dose activity change, negative = inhibition, actives largely listed as inhibitors; actives 0.13% (n = 410,000); AID 624418; HEK293 cAMP-luciferase reporter cells, luminescence, 24 h;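 also: loss of luciferase light is scored as toxicity; potency is read from the fitted curve at half-maximal effect; % is scaled to controls: 0 for no effect and ±100 for the full control effect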
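1536-well qHTS counterscreen of the MLSMR; 200 cells/uL, 12 h pre-incubation, 23 nL cpd, 24 h at 37 deg C 5% CO2, luciferase detection reagent, 12 min RT, luminescence. Inhibition = undesired.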
DRD3 antagonist – blocks the human D3 dopamine receptor; P35462; D3R cells, DiscoveRx beta-arrestin luminescence, antagonist mode; stronger effect = lower value; max response, negative = inhibition, %; actives 2.5% (n = 360,000); in the data active = max response below about -50%; inconclusive = no clear call, values can overlap the other calls; also: % is scaled to controls: 0 for no effect and ±100 for the full control effect
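Cells plated overnight at 1500 cells/well, then exposed to library compounds with dopamine controls for 90 minutes at 37 degrees C. DiscoveRx reagent added for 30–60 minutes at room temperature; luminescence read, quantitative HTS format.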
ClpP mod – qHTS Assay for Activators of ClpP; ATP-dependent Clp protease proteolytic subunit (Bacillus subtilis (strain 168)), P80244; purified B. subtilis ClpP, FRET peptide cleavage, 20 min; Potency, µM (series often up to 57.5 µM), without a hit: at the top dose activity change, negative = active; actives 1.9% (n = 340,000); AID 651965, 2013; active = well fitted falling curve with a large enough effect; inconclusive = small, poorly fitted or top-dose-only effect; inactive = no such curve, though single readings can be large or run the other way; also: potency is read from the fitted curve at half-maximal effect; the source files actives as falling curves though it sought activators and does not explain the sign; nearly all actives have a fitted effect of over 65% in size
Target sequence (P80244 whole entry, looked up): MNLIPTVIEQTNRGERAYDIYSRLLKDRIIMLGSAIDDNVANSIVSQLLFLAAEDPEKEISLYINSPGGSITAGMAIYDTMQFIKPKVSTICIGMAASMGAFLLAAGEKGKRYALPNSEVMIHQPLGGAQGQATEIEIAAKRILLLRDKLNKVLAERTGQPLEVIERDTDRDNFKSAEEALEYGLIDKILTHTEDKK
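ClpP 10 microg/mL final, pH 8 Tris/KCl buffer with BSA, glycerol, Tween-20; compound pinned in; FRET-FV substrate; RT 20 min; Ex320/Em430; ΔFRET vs ADEP 5.8 microM, DMSO, no enzyme.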
D3 ag – D3 dopamine receptor (human) agonism; P35462; D3R DiscoveRx beta-arrestin cells, luminescence, 90 min; max activation, %; actives 0.58% (n = 410,000); AID 652048; in the data active = max activation above about 30%; also: 0% is about no effect
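Agonist mode: compounds and dopamine controls were applied to plated cells for 90 min at 37 degrees C after an overnight attachment at 1500 cells/well. Luminescent read-out followed 30 - 60 minutes at room temperature with DiscoveRx detection reagent.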
GLP1R inv ag – acts as inverse agonist at human GLP-1 receptor; Potency, µM (highest dose often 38.3 µM), for inactives: top-dose activity change, negative = inhibition, hits mostly inhibitors; actives 1.6% (n = 410,000); HEK293 GLP-1R CRE-luciferase, luminescence, 24 h; GLP-1R form is constitutively active; P43220; also: potency is read from the fitted curve at half-maximal effect; % is scaled to controls: 0 for no effect and ±100 for the full control effect; nearly all actives have a fitted effect of over 55% in size
Target sequence (P43220 whole entry, looked up): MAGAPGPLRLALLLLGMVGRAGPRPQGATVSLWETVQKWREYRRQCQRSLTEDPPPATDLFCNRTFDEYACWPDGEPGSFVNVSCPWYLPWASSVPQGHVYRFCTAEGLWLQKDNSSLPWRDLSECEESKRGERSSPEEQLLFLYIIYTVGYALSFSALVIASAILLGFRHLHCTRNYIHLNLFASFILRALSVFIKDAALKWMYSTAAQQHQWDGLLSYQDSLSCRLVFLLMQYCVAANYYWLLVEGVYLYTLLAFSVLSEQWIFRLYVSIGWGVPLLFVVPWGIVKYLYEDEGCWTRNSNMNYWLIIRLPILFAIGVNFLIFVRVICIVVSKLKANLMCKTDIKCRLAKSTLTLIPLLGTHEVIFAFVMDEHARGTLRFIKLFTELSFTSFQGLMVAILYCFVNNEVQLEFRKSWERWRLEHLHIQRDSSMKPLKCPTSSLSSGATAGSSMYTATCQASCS
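GLP-1R inverse agonism mode: basal reporter luminescence in engineered HEK293 cells measured after one day of compound exposure at 37 deg C, with a 12 min room-temperature detection step.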
GLP-1R agonist – GLP-1 receptor (human) agonism. actives 0.007% (n = 380,000). Potency, µM (highest dose often 45.6 µM), inactives show top-dose activation, most hits filed as activators. HEK293 GLP-1R CRE-luciferase, luminescence, 4-6 h; cells express a hypersensitive GLP-1R form. AID 624172. P43220; also: potency is read from the fitted curve at half-maximal effect; % of control where 0% means no effect
* hit, by the source's call; ? = inconclusive; · = no result given. Unless noted, calls follow the shape of the dose curve; as a rule, active = well fitted curve in the direction sought with a large enough effect; inconclusive = small, poorly fitted or top-dose-only effect, or another doubt; inactive = no such curve, though single readings can be large; an effect the other way counts as inactive or inconclusive.

SMILES | HEK293 tox | DRD3 antagonist | ClpP mod | D3 ag | GLP1R inv ag | GLP-1R agonist
CCCn1c(=N)n(CC(=O)c2ccc(Cl)cc2)c2ccccc21 | -27.2% | -11.1 | · | -2.0 | 7.94µM* | 13.0%
COc1cccc(Nc2sc(C(=O)c3ccc(F)cc3)c(N)c2C(=O)NCc2ccc(C)cc2)c1 | ? | · | -3.0% | 8.6 | ? | ·
COc1ccc(-n2cc(-c3ccccc3)c3c(NC4CCCC4)ncnc32)cc1 | 1.3% | · | ? | 2.2 | 1.78µM* | ·
CN1CCN(c2ccccc2NC(=O)c2ccc(OCc3ccccc3)cc2)CC1 | ? | 0.0 | -1.1% | -8.9 | 11.2µM* | 13.2%
CCOc1ncccc1C(=O)N1CCN(c2cccc(C)c2C)CC1 | ? | -8.2 | · | -2.8 | ? | 29.3%
O=C(O)CC/C(=N\Nc1ccc(S(=O)(=O)N2CCOCC2)cc1[N+](=O)[O-])c1cccs1 | ? | -62.5* | · | -10.0 | 27.6% | 7.5%
COc1cc(/C=C(\C#N)C(=O)N2CCOCC2)ccc1OCc1ccccc1 | -15.3% | -14.1 | · | -3.9 | -17.3% | 5.0%
CCOc1cc(CNC(=O)Cn2c(=O)c3cccn3c3ccc(F)cc32)cc(OCC)c1OCC | -3.2% | · | 10.9% | -12.7 | -4.4% | ·
O=C1C(Cc2ccccc2)Nc2ncnc(N3CCN(c4ccccc4)CC3)c2N1Cc1ccc(Br)cc1 (configuration not stated) | 34.3% | -151.5* | -9.7% | -55.4 | ? | -2.6%
O=C(c1ccccc1)n1ccc(-c2cnc(-c3ccccc3)s2)n1 | 1.2% | -2.2 | 46.4% | -10.1 | 19.3% | -3.3%
O=C(C(=Cc1ccc(F)cc1)c1ccccc1)c1ccc(O)cc1 | ? | 18.9 | -2.2% | 2.6 | ? | -6.1%
O=C(CCN1CCCCCC1)c1ccccc1 | -5.2% | -26.6 | 0.7% | 1.4 | -2.7% | -10.4%
CCCCCN1CSC(=S)N(Cc2ccccc2)C1 | ? | -4.8 | -0.4% | 6.9 | 12.6µM* | 0.2%
CCc1ccc(C(=O)c2cn(CC(=O)NCCc3ccc(OC)c(OC)c3)c3nc(C)ccc3c2=O)cc1 | 3.8% | · | -1.0% | 6.0 | 1.0% | ·
OC(C[n+]1c(Cl)ccc2ccccc21)c1ccccc1 (configuration not stated) | · | · | 4.6% | · | · | ·
Cc1nnc(NC(=O)c2ccc(N3CCCC3=O)cc2)s1 | -3.8% | -14.5 | -5.0% | 4.5 | 8.2% | 7.1%
Cc1ccc(-c2nc(P(=O)(c3ccccc3)c3ccccc3)c(N3CCOCC3)o2)cc1 | -30.4% | 10.1 | -10.3% | -5.5 | 10µM* | 3.8%
CCN1CCN(C(=O)c2cc3sccc3n2CC(=O)c2ccccc2)CC1 | ? | -56.1* | 0.5% | -38.1 | 0.0% | 5.4%
O=C(CSc1nnc(-c2ccccc2Cl)o1)N1CCCc2ccccc21 | 3.1% | · | -1.4% | 1.0 | ? | ·
Clc1cccc(CN2CCC(Cc3ccccc3)CC2)c1 | -12.8% | -78.5* | 1.4% | -62.1 | -28.9% | -5.6%
O=C(CNCc1ccc(Cl)cc1)Nc1ccc(C(=O)N2CCCCCC2)cc1 | -1.7% | -64.6* | · | -20.6 | ? | 18.5%
CC(C)(C)[C@]1(O)CCN2CC3c4ccccc4CCc4cccc(c43)[C@@H]2C1 (some centres not stated) | · | · | · | · | · | -0.1%
O=C(Nc1ccc(O)c2c(=O)cc(-c3ccccc3Cl)oc12)c1ccc(Cl)c(Cl)c1 | 8.1% | -83.4* | 0.9% | -27.9 | 18.9% | -0.5%
CC(CN1CCCCC1)OC(=O)Cc1ccc(Cl)cc1 (configuration not stated) | 13.2% | -58.3* | -3.4% | 2.9 | 0.3% | 8.2%
CC(C)(C)c1ccc(C(=O)CC(Sc2ccc(Cl)cc2)C(=O)O)cc1 (configuration not stated) | ? | -64.0* | · | -16.6 | ? | 1.4%
SMILES | HEK293 tox | DRD3 antagonist | ClpP mod | D3 ag | GLP1R inv ag | GLP-1R agonist
Cc1sc2ncnc(N3CCC(C(=O)N(C)CC(=O)Nc4ccc(Cl)c(C(F)(F)F)c4)CC3)c2c1C | ? | 7.9 | · | 10.0 | 2.51µM* | 11.4%
CCOc1ccc(NC(=O)Cn2c(=O)c(CNc3ccc(CC)cc3)cc3cc4c(cc32)OCO4)cc1 | -4.0% | · | 4.2% | 7.9 | -7.2% | -1.1%
COc1cnc(-c2ccccn2)nc1Oc1ccccc1Cl | 11.3% | -0.8 | -3.2% | 1.4 | 6.6% | -10.0%
COc1ccccc1CCNC(=O)c1cc(C2CC2)nc2c1cnn2C(C)C | 0.1% | 6.1 | · | 4.5 | 10µM* | 29.3%
Cc1cccc(N2CCN(C(=O)c3cc4ccc5cccnc5c4[nH]3)CC2)c1C | -7.1% | · | -8.7% | -9.8 | ? | ·
COc1ccc(NS(=O)(=O)c2cc(C(=O)N3CCN(C/C=C/c4ccccc4)CC3)ccc2C)cc1 | ? | -8.5 | -1.7% | 49.4* | ? | 0.4%
OCCN1CCN(CCOc2cccc(Cl)c2)CC1 | -15.6% | ? | 0.8% | 39.9* | ? | -4.9%
COC(=O)c1cc(CN2CCN(c3ccccc3C)CC2)ccc1O | -3.1% | -80.0* | -11.4% | -62.8 | 0.0% | 0.1%
Cc1ccc(CN2CCC2(C)C(=O)NC2CCc3ccccc32)cc1 (configuration not stated) | -0.5% | 16.5 | 3.0% | 3.7 | ? | 10.1%
Cc1cccc(C)c1NC(=O)CCCSc1nnc(-c2ccc(F)cc2)n1-c1ccccc1 | -13.2% | 6.0 | -2.7% | 3.7 | ? | 1.2%
Cc1ccc(CNC(=O)c2ccc3c(=O)n(CCCN4CCCC4=O)c(=S)[nH]c3c2)cc1 | 2.0% | 34.9 | 0.0% | -3.2 | 0.0% | 1.5%
CCN(CC)S(=O)(=O)c1cccc(C(=O)Nc2cc(C)cc(C)c2)c1 | 10.4% | -21.4 | -3.1% | -3.4 | 2µM* | 4.4%
Clc1ccc(CSC2=NCCCN2)cc1Cl | -25.0% | -57.5* | -0.3% | -10.3 | 8.91µM* | -3.4%
COc1ccc(N(CC(=O)Nc2cc(Cl)ccc2C)S(=O)(=O)c2c(C)n[nH]c2C)cc1 | ? | -14.9 | 1.6% | -8.8 | 4.47µM* | -3.7%
Oc1ccccc1CNCCCNCc1ccccc1O | ? | ? | -0.8% | 5.8 | 8.91µM* | -2.7%
CCC(C)[C@H]1CNC(=O)C(=O)N1CCCc1cc(OC)c(OC)c(OC)c1 (some centres not stated) | -5.5% | 5.9 | -0.3% | 7.7 | 18.0% | 5.5%
CC(NC(=O)COC(=O)c1cc(NS(=O)(=O)c2ccc(Cl)c([N+](=O)[O-])c2)ccc1O)C1CC2CCC1C2 (configuration not stated) | ? | -60.9* | 2.1% | -3.9 | ? | -31.9%
CCc1ccc(C(=O)c2cn(CC(=O)Nc3ccc4c(c3)OCO4)c3ccc(CC)cc3c2=O)cc1 | 3.0% | · | 1.0% | -6.4 | 2.5% | 0.0%
O=C(C[C@@H]1CC[C@H](NC(=O)c2ccc3c(c2)OCO3)[C@@H](CO)O1)NCc1ccc(F)cc1 | 0.1% | 3.6 | -7.8% | 6.8 | 18.8% | ·
COc1ccc(/C=C(/C(=O)NCc2ccccc2)c2ccccc2)cc1 | -15.1% | -17.9 | -2.8% | -1.6 | 25.1µM* | 0.6%
